Measurements published in PubChem BioAssay AID1159580 (chemical genetic matrix, 2015).
“And” between values parts separate entries of the source, which are not always exact repeats. Equal values may be shown once. Out of some 5,500 compounds screened, about 2,000 (36%) were called active. Not shown: some 18% with an inconclusive outcome. Cut-off read from the data, not from the text of the source: active = normalized growth mostly below about 0.91 (no sharp cut-off); inconclusive = no clear call, values can overlap the other calls; inactive = mostly above about 0.92. The list shows a part of the results.

Assay: chemical genetic growth profiling, strain panel (AID 1159580);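 note: tested at 20 µM; growth read once vehicle control cultures reached saturation at 30 °C; 1 = growth at the plate median or of vehicle wells; lower values mean less growth of the strain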
Settings: S. cerevisiae deletion strains, growth OD

Measured: normalized growth

CC(C)CC1C(=O)N2CCC[C@H]2C2(O)O[C@](NC(=O)C3C=C4c5cccc6[nH]c(Br)c(c56)C[C@H]4N(C)C3)(C(C)C)C(=O)N12 (stereo partly specified)
inactive: locus YAL013W, strain DEP1, active compounds read low 0.989 | locus YAL021C, strain ccr4, active compounds read low 0.976 | locus YAL026C, strain drs2, active compounds read low 0.991 | locus YAL030W, strain snc1, active compounds read low 0.998 | locus YBL061C, strain skt5, active compounds read low 0.987 | locus YBR009C, strain hhf1, active compounds read low 0.996 | locus YBR021W, strain FUR4, active compounds read low 0.996 | locus YBR023C, strain chs3, active compounds read low 0.992 | locus YBR171W, strain sec66, active compounds read low 0.981 | locus YBR229C, strain ROT2, active compounds read low 0.993 | locus YBR231C, strain swc5, active compounds read low 0.968 | locus YBR279W, strain paf1, active compounds read low 0.988 | locus YCL011C, strain gbp2, active compounds read low 0.976 | locus YCL016C, strain dcc1, active compounds read low 0.995 | locus YCL029C, strain bik1, active compounds read low 0.961 | locus YCL069W, strain vba3, active compounds read low 0.997 | locus YCR088W, strain abp1, active compounds read low 0.99 | locus YDL005C, strain med2, active compounds read low 0.987 | locus YDL035C, strain GPR1, active compounds read low 0.993 | locus YDL040C, strain nat1, active compounds read low 0.984 | locus YDL074C, strain BRE1, active compounds read low 0.974 | locus YDL101C, strain DUN1, active compounds read low 0.988 | locus YDL134C, strain PPH21, active compounds read low 0.992 | locus YDL185W, strain tfp1, active compounds read low 0.947 | locus YDL192W, strain arf1, active compounds read low 0.965 | locus YDR001C, strain nth1, active compounds read low 0.972 | locus YDR069C, strain doa4, active compounds read low 0.983 | locus YDR101C, strain arx1, active compounds read low 0.984 | locus YDR137W, strain rgp1, active compounds read low 0.885 | locus YDR150W, strain NUM1, active compounds read low 0.976 | locus YDR159W, strain sac3, active compounds read low 0.989 | locus YDR162C, strain NBP2, active compounds read low 0.989 | locus YDR195W, strain ref2 0.962 | locus YDR297W, strain sur2, active compounds read low 0.976 | locus YDR318W, strain mcm21, active compounds read low 0.977 | locus YDR334W, strain swr1, active compounds read low 0.973 | locus YDR335W, strain msn5, active compounds read low 0.995 | locus YDR388W, active compounds read low 0.989 | locus YDR392W, strain spt3, active compounds read low 0.959 | locus YDR502C, strain sam2, active compounds read low 0.972 | locus YEL003W, strain gim4, active compounds read low 0.981 | locus YEL037C, strain rad23, active compounds read low 0.989 | locus YEL061C, strain CIN8 (second series), active compounds read low 0.995 | locus YEL061C, strain CIN8, active compounds read low 0.982 | locus YER015W, strain faa2, active compounds read low 0.972 | locus YER016W, strain bim1, active compounds read low 0.982 | locus YER110C, active compounds read low 0.964 | locus YER111C, strain swi4, active compounds read low 0.993 | locus YER155C, strain BEM2 (second series), active compounds read low 0.973 | locus YER155C, strain BEM2, active compounds read low 0.985 | locus YER167W, strain BCK2, active compounds read low 0.961 | locus YFR010W, strain ubp6, active compounds read low 1.01 | locus YGL078C, strain dbp3, active compounds read low 0.965 | locus YGL086W, strain mad1, active compounds read low 0.97 | locus YGL167C, strain pmr1, active compounds read low 0.974 | locus YGL173C, strain kem1, active compounds read low 1 | locus YGL227W, strain vid30, active compounds read low 0.994 | locus YGL240W, strain doc1, active compounds read low 0.943 | locus YGL248W, strain PDE1, active compounds read low 0.987 | locus YGL253W, strain hxk2, active compounds read low 0.993 | locus YGR078C, strain PAC10, active compounds read low 0.989 | locus YGR135W, strain pre9, active compounds read low 0.982 | locus YGR229C, strain SMI1, active compounds read low 1.01 | locus YGR252W, strain gcn5, active compounds read low 1.14 | locus YHR013C, strain ard1, active compounds read low 0.945 | locus YHR027C, strain rpn1, active compounds read low 0.962 | locus YHR030C, strain SLT2, active compounds read low 0.981 and 0.978 | locus YHR079C, strain IRE1 (second series), active compounds read low 0.982 | locus YHR079C, strain IRE1, active compounds read low 0.986 | locus YHR094C, strain hxt1, active compounds read low 0.966 | locus YHR129C, strain ARP1, active compounds read low 0.985 | locus YHR142W, strain chs7, active compounds read low 1.01 | locus YHR200W, strain rpn10, active compounds read low 0.976 | locus YIL066C, strain RNR3, active compounds read low 0.981 | locus YIL073C, strain SPO22, active compounds read low 0.925 | locus YIL125W, strain kgd1, active compounds read low 0.965 | locus YIR030C, strain dcg1, active compounds read low 0.987 | locus YJL092W, strain hpr5, active compounds read low 0.968 | locus YJL095W, strain BCK1 (second series), active compounds read low 0.999 | locus YJL095W, strain BCK1, active compounds read low 0.971 and 0.976 | locus YJL115W, strain asf1, active compounds read low 0.958 | locus YJL129C, strain trk1, active compounds read low 0.957 | locus YJL134W, strain LCB3, active compounds read low 0.983 | locus YJL154C, strain vps35, active compounds read low 0.979 | locus YJL164C, strain tpk1, active compounds read low 0.997 | locus YJL166W, strain qcr8, active compounds read low 0.996 | locus YJL168C, strain set2, active compounds read low 0.977 | locus YJL187C, strain SWE1 (second series), active compounds read low 0.979 | locus YJR043C, strain POL32, active compounds read low 0.995 | locus YJR066W, strain TOR1, active compounds read low 0.993 | locus YJR075W, strain HOC1, active compounds read low 0.992
